Source: PubChem (several laboratories)
EBV LMP1 NFkB: Epstein-Barr LMP1 NF-kappaB reporter inhibition; AID 504558; 350,000 compounds, 0.69% hits; inhibition, % at 12.5 µM; LMP1-induced NF-kappaB luciferase reporter cells, luminescence; in the data active means inhibition above about 41%; inconclusive means no clear call, values can overlap the other calls;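 further: 0% = neutral control wells and 100% = reference inhibitor control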
TRPM1 prom inh: reduces MITF-dependent TRPM1 promoter luciferase signal. SK-MEL-5 TRPM1 promoter luciferase, 24 h. inhibition, % at 12.5 µM. 330,000 compounds, 0.83% hits. AID 488899;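 active means mean inhibition across replicates of 60% or more, whatever share of single replicates reaches that level; inconclusive means some that reach 60%, reason not given; inactive means mean inhibition across replicates below 60%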
TROY NFkB inh: blocks TROY-dependent signaling in reporter cells; Q293 LMP1-TROYcd NF-kB luciferase reporter, 4 h; AID 1347056; 360,000 compounds, 0.98% hits; inhibition, % at 10 µM;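 active means compounds whose plate-normalised and pattern-corrected inhibition of the luciferase reporter signal at the single screening dose is 50% or more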
LGR2 inh: Drosophila LGR2 receptor signaling inhibition. 380,000 compounds, 0.35% hits. HEK293 LGR2, CRE-luciferase, bursicon-stimulated, 4 h. AID 720647. inhibition, % at 9.99 µM;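 active means drop in luminescence signal, shown as inhibition above about 50% in the replicate tests, limit read from the data, passing the limit was not always enough; inconclusive means probably only some replicates passing the limit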;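 further: agonist challenge used bursicon conditioned medium at about half maximal strength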
TWEAK-Fn14 inh: inhibitors of TWEAK-Fn14 interaction signaling; TWEAK-stimulated Fn14 reporter cells, luciferase luminescence, 8 h; 360,000 compounds, 2% hits; AID 1159606; inhibition, % at 10 µM; in the data active means inhibition above about 50%
MITF act: activators of MITF-driven TRPM1 promoter activity in SK-MEL-5 cells; SK-MEL-5 TRPM1-promoter luciferase, 24 h; % of positive control, neutral wells = 0; activation, % at 12.5 µM; 300,000 compounds, 0.75% hits; AID 588334;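 active means mean activation of at least 80% with every replicate also reaching 80%; inconclusive means mean reaches 80% but some replicate falls short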;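 further: 0% = neutral control wells and 100% = parthenolide positive control wells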
An asterisk follows results filed as active; ? = inconclusive; nt = not tested or not shown; ! = a repeat was not active. This is a sample that favours compounds with a hit; in the whole collection about 3% have one here.

SMILES | EBV LMP1 NFkB | TRPM1 prom inh | TROY NFkB inh | LGR2 inh | TWEAK-Fn14 inh | MITF act
Cc1ccc(S(=O)(=O)/N=C2\C=C(Nc3ccc(O)cc3)C(=O)c3ccccc32)cc1 | 88* | 99* | 43 | nt | 101* | -98
Cc1nn(-c2ccccn2)c(C)c1Oc1ccccc1O | -1 | -3 | 6 | -4 | 11 | 4
CCC1C/C(=C\c2cccnc2)C(=O)/C(=C/c2cccnc2)C1 (stereo unspecified) | 93* | 97* | 59* | nt | 105* | -97
CCN1CCN(c2nc(Nc3ccc(NC(C)=O)cc3)nc(Nc3ccc(NC(C)=O)cc3)n2)CC1 | 4 | 5 | 63* | 1 | 14 | -3
O=C(C[C@@H]1CC[C@@H]2[C@H](COC[C@@H](O)CN2CCC(F)(F)F)O1)N1CCC(Cc2ccccc2)CC1 | nt | nt | nt | 24 | nt | nt
CCOC(=O)C(C(=O)OCC)C(Nc1cccc(Br)c1)c1ccccc1 (stereo unspecified) | -7 | 5 | 18 | nt | 71* | nt
C[C@@H]1CN([C@H](C)CO)C(=O)c2cc(-c3ccc(F)cc3)cnc2O[C@H]1CN(C)C(=O)Nc1ccc(F)cc1 | nt | nt | nt | -17 | nt | nt
COc1ccc(CC(=O)Nc2cccc(-c3nnc(-c4cccc(C)c4)o3)c2)cc1OC | 16 | -8 | 61* | ? | 89* | 11
CCCCc1nc(N2CCN(C(=O)c3ccco3)CC2)c(C#N)c2c1CCCC2 | 6 | 20 | 68* | 33 | -7 | -17
COc1ccc(C2CC(=O)N(C)c3ccccc3S2)cc1 (stereo unspecified) | 7 | 4 | 57* | nt | 70* | -5
NNC(=S)NC1CC2CC1C1C=CCC21 (stereo unspecified) | -1 | 4 | 70* | 0 | 77* | -6
O=C(c1ccco1)N1CCN(c2nc(C(F)(F)F)nc3c2nnn3Cc2ccccc2)CC1 | -9 | 25 | 53* | 26 | 55* | -26
C#Cc1cccc(NC(=O)Cc2cccs2)c1 | -5 | -13 | -10 | -10 | -10 | nt
C[C@H]1CN([C@@H](C)CO)C(=O)c2cccc(NS(=O)(=O)c3cccs3)c2O[C@@H]1CN(C)C | nt | nt | nt | -1 | nt | nt
COc1ccc(NC(=O)N2CC(=O)N3[C@H](CO)[C@H](c4ccc(-c5ccc(C)cc5)cc4)[C@@H]3C2)cc1 | nt | nt | nt | -5 | nt | nt
CCOC(=O)c1ccc(N=c2sc(C(=O)OC)cc(=O)n2-c2ccc(C(=O)OCC)cc2)cc1 | -2 | 30 | 20 | 58* | 54* | -28
O=C(O)c1ccc(-c2noc(-c3cccc(Cl)c3)n2)cc1 | -5 | -91 | -44 | 2 | -17 | 87*
Cc1cc(C(F)(F)F)nn1CC(=O)NNC(=S)Nc1ccc(F)cc1 | -8 | 3 | -9 | nt | 9 | -5
CN(C)/C=C1/N=C(c2ccccc2)OC1=O | 3 | -9 | -19 | -17 | -1 | nt
COC(=O)c1c(-c2ccc3ccccc3c2)csc1NC(=O)Cc1ccc(OC)c(OC)c1 | 13 | 16 | 47 | nt | 65* | -9
CNC[C@@H]1Oc2c(NC(=O)c3cc(C)nn3C)cccc2C(=O)N([C@H](C)CO)C[C@H]1C | nt | nt | nt | 11 | nt | nt
CC(=O)Nc1ccc(C(=O)OCc2ccc(Cl)c(Cl)c2)cc1 | -24 | -24 | 86* | -4 | 94* | 20
O=c1/c(=C\c2cccn2-c2ccccc2)sc2nc3ccccc3n12 | -19 | -47 | 45 | nt | 61* | 56
O=C(O)c1ccc(/C=N/NC(=O)c2cc3c(ccc4ccccc43)o2)cc1 | -1 | -7 | 63* | -7 | 23 | 14
C[C@@H]1CN([C@@H](C)CO)C(=O)Cc2cc(N(C)C)ccc2O[C@H]1CN(C)C(=O)Nc1ccccc1 | nt | nt | nt | 3 | nt | nt
SMILES | EBV LMP1 NFkB | TRPM1 prom inh | TROY NFkB inh | LGR2 inh | TWEAK-Fn14 inh | MITF act
CCCc1ccc(C2C3=C(CC(C)(C)CC3=O)NC3=C2C(=O)c2ccccc23)cc1 (stereo unspecified) | 6 | 5 | 22 | -16 | 55* | -4
Cc1ccc(NC(=O)Cn2nc(C)c3ccccc3c2=O)cc1F | 44* | 3 | 2 | nt | -15 | nt
COc1ccc(/C=N/NC(=O)c2ccn[nH]2)cc1COc1ccc([N+](=O)[O-])c(C)c1 | nt | nt | 2 | 10 | 18 | nt
CC(=O)c1c(C)oc2ccc(N(C(C)=O)S(=O)(=O)c3ccc(Br)cc3)cc12 | 11 | 4 | 25 | 8 | 31 | -2
CNC(=O)c1sc(N2N=C3/C(=C\c4ccccc4)CCCC3C2c2ccccc2)nc1C (stereo unspecified) | 11 | 10 | 48 | -6 | 84* | -4
Cc1csc(NC(=O)c2cc3c(s2)CCCCC3)n1 | 38 | 47 | 77* | nt | 95* | -48
Cc1nc2ccc(NC(=O)COc3ccccc3C)cc2s1 | -7 | -16 | -65 | -30 | -19 | 22
CCC(=O)N1C[C@@H](C)[C@@H](OC)CN(C)C(=O)c2cc(NC(=O)Nc3ccc(Cl)cc3)ccc2OC[C@@H]1C | nt | nt | nt | 5 | nt | nt
COc1ccc(N=c2oc3ccc(OC)cc3cc2-c2nc3ccccc3[nH]2)cc1 | -90 | -2 | 12 | nt | 49 | 0
CN(C)C(=O)C[C@@H]1CC[C@@H](NS(=O)(=O)c2ccccc2)[C@@H](CO)O1 | nt | nt | nt | 4 | nt | nt
Cc1ccc(C(=O)Nc2cccc(-c3ccc(N4CCOCC4)nn3)c2)cc1 | -9 | -81 | -78 | -69 | -28 | 75
Cc1cc(C(=O)COC(=O)c2ccccc2O)c(C)n1CC1CCCO1 (stereo unspecified) | 87* | 84* | 90* | 100* | 106* | -84
O=C(Nc1ccc2nn(-c3ccccc3)nc2c1)c1ccc2c(c1)OCCO2 | 0 | -14 | 34 | nt | 22 | 19
O=C(NC1CCC1)[C@H]1[C@H](CO)[C@H]2Cn3c(ccc(/C=C/c4ccccc4)c3=O)[C@H]2N1Cc1cncnc1 | nt | nt | nt | -8 | nt | nt
Cc1ccc2nc(-c3ccc(S(=O)(=O)N4CCCCC4)cc3)cn2c1 | -21 | -16 | 52* | -40 | 30 | 19
Cc1cc(N/N=C/c2ccc3c(c2)OCO3)nc2ccccc12 | -6 | -103 | -49 | -70 | -10 | 98*
O=C(Nc1nc(-c2ccccn2)cs1)c1ccc(Br)s1 | 87* | 22 | -10 | nt | -107 | nt
COc1ccc2c3c(n(C)c2c1)[C@@H](CO)N(C(=O)Nc1ccc(F)cc1)CC31CCN(C)CC1 | nt | nt | nt | -2 | nt | nt
CCOC(=O)N1CCN(C(=O)c2ccc(Cn3c(=S)[nH]c4ccc(Br)cc4c3=O)cc2)CC1 | 51* | 71* | 59* | 12 | 57* | -69
C=C1C(=O)O[C@@H]2[C@H]3O[C@]3(C)CC/C=C(\C)CC[C@@H]12 | 35 | 33 | 18 | 20 | 39 | -33
COc1cc(OC)c(CN2CCc3c([nH]c4ccccc34)C2)cc1Br | 75* | 17 | 16 | 11 | 25 | -18
CC1=NNC(=O)/C1=C\c1cn(-c2ccccc2)nc1-c1ccc(F)cc1 | 2 | 92* | 75* | nt | 100* | -92
COc1ccc(CN(C)C[C@H]2Oc3ccc(NS(=O)(=O)c4c(C)noc4C)cc3CC(=O)N([C@H](C)CO)C[C@@H]2C)cc1 | nt | nt | nt | -9 | nt | nt
